Paper PMC7862700, “An all-to-all approach to the identification of sequence-specific readers for epigenetic DNA modifications on cytosine”

Tests used:
Assay in all cases: DAPPL (digital affinity profiling via proximity ligation, sequencing); 10 mM Tris-HCl pH 7.5, 50 mM NaCl, 1 mM DTT, 4% glycerol, room temperature, 30 min; GST-TFs on glutathione beads, 16-mer random dsDNA library, 0.1% formaldehyde crosslink after washing; high values mean tight binding
Conditions in all cases: protein: recombinant; tags: N-terminal GST; dsDNA, one strand shown
FEV = target: T1, FEV (Homo sapiens, UniProt Q99581 1-238)
T1 sequence: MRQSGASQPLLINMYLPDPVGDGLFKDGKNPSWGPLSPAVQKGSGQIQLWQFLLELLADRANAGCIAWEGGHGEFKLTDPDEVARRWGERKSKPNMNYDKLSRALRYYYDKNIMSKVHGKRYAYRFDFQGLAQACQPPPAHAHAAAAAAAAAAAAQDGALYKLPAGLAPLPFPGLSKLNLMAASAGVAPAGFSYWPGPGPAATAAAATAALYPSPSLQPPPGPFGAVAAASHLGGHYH
Procedure, shortened: (§1)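 GST fusions of human transcription factors were expressed in yeast and captured with glutathione beads. Once given DNA barcodes and pooled alongside a tag-only sample, they were incubated for 30 min at room temperature with 200 nmole of a random double-stranded 16-mer DNA library in Tris/NaCl/DTT/glycerol buffer, then washed, crosslinked (0.1% formaldehyde), proximity-ligated, PCR-amplified and sequenced on an Illumina NextSeq500. The binding signal of each hexamer is its read frequency for a factor divided by its frequency for the tag-only sample.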

ETV5 = ETV5 (Homo sapiens, UniProt P41161 1-510)
Procedure, shortened: as §1

SPIC = target: T2, SPIC (Homo sapiens, UniProt Q8N5J4 1-248)
T2 sequence: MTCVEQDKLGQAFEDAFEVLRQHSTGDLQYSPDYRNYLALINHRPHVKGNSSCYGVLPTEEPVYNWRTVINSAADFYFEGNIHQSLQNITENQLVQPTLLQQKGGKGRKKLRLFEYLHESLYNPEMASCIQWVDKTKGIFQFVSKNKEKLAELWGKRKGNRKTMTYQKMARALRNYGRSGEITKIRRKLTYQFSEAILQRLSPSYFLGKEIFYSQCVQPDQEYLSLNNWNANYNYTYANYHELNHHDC
Procedure, shortened: as §1

ELF4 = ELF4 (Homo sapiens, UniProt Q99607 1-663)
Procedure, shortened: as §1

ELK4 = target: T3, ELK4 (Homo sapiens, UniProt P28324-2 1-405)
T3 sequence: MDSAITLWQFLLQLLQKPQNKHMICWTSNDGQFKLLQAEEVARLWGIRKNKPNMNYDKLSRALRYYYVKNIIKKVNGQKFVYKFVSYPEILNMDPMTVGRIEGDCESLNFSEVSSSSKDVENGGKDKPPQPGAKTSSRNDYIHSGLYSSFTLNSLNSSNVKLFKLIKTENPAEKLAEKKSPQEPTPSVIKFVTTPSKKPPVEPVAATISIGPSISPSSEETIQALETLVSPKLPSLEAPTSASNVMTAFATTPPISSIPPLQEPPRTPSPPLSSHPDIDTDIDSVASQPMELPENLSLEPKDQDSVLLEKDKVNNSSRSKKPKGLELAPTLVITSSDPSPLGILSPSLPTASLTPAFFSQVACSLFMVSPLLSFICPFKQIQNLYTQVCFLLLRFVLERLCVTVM
Procedure, shortened: as §1

ETV2 = target: T4, ETV2 (Homo sapiens, UniProt O00321 1-342)
T4 sequence: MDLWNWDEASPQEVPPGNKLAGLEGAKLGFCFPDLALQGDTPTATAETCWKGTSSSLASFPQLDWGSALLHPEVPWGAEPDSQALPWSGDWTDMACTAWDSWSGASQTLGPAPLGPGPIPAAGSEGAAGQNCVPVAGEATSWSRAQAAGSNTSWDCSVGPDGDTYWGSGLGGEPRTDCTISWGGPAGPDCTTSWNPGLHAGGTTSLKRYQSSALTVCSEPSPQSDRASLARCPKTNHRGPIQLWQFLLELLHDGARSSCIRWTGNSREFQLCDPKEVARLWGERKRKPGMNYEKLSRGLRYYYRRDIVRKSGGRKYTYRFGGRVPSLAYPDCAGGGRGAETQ
Procedure, shortened: as §1

ELF3 = target: T5, ELF3 (Homo sapiens, UniProt P78545 1-371)
T5 sequence: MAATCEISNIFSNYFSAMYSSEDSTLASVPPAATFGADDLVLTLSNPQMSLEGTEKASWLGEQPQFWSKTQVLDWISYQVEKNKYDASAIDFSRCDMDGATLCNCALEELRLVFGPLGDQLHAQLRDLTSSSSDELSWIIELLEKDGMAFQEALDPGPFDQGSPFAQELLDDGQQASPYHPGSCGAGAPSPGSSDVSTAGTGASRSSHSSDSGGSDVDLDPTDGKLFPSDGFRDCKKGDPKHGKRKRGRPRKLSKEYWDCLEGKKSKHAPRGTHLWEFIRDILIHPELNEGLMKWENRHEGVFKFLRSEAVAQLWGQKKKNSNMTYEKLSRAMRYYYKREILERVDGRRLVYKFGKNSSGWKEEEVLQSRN
Procedure, shortened: as §1

ETV1 = ETV1 (Homo sapiens, UniProt P50549 1-477)
Procedure, shortened: as §1

ERF = target: T6, ERF (Homo sapiens, UniProt P50548 1-548)
T6 sequence: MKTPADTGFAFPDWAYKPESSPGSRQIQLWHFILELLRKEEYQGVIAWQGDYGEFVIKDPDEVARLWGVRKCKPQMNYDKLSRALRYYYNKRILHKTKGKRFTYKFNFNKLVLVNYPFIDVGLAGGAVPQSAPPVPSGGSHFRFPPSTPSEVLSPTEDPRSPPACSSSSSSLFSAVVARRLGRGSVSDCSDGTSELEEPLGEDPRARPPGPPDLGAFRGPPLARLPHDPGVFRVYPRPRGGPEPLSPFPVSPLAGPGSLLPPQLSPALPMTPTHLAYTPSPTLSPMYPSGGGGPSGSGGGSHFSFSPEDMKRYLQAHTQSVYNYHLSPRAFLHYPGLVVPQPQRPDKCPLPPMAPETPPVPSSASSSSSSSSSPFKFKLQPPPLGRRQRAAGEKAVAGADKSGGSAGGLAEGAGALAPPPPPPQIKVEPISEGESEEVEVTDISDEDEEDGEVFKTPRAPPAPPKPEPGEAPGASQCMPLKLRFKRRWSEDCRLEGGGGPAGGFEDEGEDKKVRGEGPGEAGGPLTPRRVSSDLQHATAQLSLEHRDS
Procedure, shortened: as §1

ETV3L = target: T7, ETV3L (Homo sapiens, UniProt Q6ZN32 1-361)
T7 sequence: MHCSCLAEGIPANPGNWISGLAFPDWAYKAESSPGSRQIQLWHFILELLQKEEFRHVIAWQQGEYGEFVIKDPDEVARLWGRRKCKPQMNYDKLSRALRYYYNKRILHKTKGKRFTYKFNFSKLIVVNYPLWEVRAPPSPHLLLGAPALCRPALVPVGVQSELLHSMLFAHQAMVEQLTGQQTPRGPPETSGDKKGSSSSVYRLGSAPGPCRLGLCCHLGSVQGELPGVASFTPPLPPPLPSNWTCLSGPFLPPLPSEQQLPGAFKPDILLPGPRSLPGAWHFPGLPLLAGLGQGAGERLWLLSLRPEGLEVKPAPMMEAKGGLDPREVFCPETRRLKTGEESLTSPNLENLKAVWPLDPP
Procedure, shortened: as §1

ETS2 = target: T8, ETS2 (Homo sapiens, UniProt P15036 1-469)
T8 sequence: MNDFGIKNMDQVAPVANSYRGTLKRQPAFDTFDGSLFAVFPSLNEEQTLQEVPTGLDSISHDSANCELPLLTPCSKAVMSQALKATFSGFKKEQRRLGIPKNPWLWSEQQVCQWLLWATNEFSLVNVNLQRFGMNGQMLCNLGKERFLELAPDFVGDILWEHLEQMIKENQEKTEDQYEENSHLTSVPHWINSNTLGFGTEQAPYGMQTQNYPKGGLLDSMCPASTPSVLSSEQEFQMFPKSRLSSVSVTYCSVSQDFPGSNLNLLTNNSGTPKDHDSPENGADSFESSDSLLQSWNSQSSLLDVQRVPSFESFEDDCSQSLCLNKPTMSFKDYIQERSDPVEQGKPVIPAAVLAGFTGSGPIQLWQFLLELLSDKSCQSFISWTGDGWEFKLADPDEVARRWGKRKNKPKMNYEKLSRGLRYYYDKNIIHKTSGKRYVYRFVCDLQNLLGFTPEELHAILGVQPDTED
Procedure, shortened: as §1

SPDEF = target: T9, SPDEF (Homo sapiens, UniProt O95238 1-335)
T9 sequence: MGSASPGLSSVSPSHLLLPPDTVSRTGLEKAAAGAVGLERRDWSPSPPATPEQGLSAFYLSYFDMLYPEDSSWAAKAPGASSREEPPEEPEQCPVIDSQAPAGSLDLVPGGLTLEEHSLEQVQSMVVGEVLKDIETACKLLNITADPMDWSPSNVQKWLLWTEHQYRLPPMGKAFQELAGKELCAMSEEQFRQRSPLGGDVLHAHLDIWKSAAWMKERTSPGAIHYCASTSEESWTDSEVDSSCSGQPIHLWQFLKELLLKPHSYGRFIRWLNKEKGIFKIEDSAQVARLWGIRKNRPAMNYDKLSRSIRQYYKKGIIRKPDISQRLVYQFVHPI
Procedure, shortened: as §1

ETV7 = target: T10, ETV7 (Homo sapiens, UniProt Q9Y603 1-341)
T10 sequence: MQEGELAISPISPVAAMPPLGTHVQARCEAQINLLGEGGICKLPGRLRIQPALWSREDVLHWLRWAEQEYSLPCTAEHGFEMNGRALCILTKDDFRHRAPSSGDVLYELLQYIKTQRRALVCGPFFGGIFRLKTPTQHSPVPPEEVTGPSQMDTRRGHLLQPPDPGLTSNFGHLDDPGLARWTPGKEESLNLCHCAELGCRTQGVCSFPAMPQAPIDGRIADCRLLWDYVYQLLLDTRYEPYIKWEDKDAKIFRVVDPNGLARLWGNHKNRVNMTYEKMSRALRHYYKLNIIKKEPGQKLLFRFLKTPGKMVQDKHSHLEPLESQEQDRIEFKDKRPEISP
Procedure, shortened: as §1

ELF5 = target: T11, ELF5 (Homo sapiens, UniProt Q9UKW6-2 1-255)
T11 sequence: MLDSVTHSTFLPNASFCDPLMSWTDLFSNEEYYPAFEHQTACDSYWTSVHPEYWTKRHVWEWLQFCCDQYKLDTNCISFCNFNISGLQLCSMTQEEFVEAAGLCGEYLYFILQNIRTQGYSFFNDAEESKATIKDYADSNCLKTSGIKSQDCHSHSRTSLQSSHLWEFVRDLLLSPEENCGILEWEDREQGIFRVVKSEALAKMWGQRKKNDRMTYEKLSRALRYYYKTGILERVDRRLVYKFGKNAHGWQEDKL
Procedure, shortened: as §1

ETV3 = target: T12, ETV3 (Homo sapiens, UniProt P41162-2 1-143)
T12 sequence: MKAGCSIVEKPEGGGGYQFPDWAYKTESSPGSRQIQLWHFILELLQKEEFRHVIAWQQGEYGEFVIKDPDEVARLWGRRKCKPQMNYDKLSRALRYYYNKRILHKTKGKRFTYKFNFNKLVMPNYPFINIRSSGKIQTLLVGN
Procedure, shortened: as §1

ETV6 = ETV6 (Homo sapiens, UniProt P41212 1-452)
Procedure, shortened: as §1

ETV5, sequence (P41161 whole entry): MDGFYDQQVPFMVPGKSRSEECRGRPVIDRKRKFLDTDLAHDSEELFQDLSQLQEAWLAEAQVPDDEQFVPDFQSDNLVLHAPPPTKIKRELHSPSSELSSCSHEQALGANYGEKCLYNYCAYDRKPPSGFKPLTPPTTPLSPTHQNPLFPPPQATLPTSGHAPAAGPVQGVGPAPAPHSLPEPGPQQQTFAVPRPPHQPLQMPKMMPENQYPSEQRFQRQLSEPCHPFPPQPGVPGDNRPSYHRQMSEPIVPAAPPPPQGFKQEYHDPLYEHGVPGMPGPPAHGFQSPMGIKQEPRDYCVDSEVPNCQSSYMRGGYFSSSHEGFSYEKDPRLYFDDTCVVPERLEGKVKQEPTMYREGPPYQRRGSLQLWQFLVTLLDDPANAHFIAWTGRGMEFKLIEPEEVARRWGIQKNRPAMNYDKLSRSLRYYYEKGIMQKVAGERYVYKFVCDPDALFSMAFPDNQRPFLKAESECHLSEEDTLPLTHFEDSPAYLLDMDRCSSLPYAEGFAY
ELF4, sequence (Q99607 whole entry): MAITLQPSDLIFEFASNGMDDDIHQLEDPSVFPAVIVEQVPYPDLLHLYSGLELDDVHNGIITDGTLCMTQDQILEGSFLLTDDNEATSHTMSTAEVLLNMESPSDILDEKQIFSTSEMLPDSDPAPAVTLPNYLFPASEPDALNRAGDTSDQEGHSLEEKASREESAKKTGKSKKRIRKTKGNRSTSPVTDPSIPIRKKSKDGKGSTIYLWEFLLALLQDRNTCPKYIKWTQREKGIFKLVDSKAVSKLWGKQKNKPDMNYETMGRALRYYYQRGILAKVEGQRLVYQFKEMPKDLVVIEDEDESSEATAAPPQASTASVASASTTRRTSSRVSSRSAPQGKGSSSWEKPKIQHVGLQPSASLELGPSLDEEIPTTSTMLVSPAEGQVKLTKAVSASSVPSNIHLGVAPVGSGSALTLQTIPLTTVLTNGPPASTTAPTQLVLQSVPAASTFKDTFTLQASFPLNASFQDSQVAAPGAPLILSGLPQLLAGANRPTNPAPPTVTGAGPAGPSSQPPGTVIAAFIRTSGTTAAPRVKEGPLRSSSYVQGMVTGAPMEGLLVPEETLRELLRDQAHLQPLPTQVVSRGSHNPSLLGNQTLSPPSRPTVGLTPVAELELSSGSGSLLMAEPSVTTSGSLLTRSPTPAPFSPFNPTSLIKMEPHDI
ETV1, sequence (P50549 whole entry): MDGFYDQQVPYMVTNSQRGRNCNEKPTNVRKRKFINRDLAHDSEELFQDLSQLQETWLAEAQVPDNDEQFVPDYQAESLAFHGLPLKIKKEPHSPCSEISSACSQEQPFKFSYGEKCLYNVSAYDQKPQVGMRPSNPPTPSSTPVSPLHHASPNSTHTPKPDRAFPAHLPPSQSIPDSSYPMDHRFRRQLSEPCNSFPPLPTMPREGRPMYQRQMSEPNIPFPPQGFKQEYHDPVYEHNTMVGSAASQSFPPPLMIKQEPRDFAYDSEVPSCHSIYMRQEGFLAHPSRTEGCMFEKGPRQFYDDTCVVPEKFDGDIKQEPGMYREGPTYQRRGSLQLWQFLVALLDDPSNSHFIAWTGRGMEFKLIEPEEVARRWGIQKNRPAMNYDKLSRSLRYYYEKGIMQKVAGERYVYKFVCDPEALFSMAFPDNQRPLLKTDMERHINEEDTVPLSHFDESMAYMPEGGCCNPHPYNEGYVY
ETV6, sequence (P41212 whole entry): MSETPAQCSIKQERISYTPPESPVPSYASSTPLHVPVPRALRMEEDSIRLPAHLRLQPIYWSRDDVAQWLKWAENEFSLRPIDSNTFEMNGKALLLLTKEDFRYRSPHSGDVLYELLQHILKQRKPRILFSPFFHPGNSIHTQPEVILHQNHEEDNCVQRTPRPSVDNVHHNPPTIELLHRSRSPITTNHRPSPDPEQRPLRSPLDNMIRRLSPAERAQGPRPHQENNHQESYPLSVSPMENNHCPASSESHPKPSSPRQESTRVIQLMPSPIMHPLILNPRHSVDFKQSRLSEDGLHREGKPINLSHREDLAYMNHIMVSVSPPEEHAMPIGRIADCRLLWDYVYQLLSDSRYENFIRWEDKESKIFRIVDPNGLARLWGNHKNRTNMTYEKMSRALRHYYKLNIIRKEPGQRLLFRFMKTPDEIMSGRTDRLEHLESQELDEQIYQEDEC

Row | Sequence | binding signal (FEV) | binding signal (ETV5) | binding signal (SPIC) | binding signal (ELF4) | binding signal (ELK4) | binding signal (ETV2) | binding signal (ELF3) | binding signal (ETV1) | binding signal (ERF) | binding signal (ETV3L) | binding signal (ETS2) | binding signal (SPDEF) | binding signal (ETV7) | binding signal (ELF5) | binding signal (ETV3) | binding signal (ETV6)
1 | GGAAGT | 3.88 fold enrichment (6-mer frequency, TF over GST control) | 3.34 fold enrichment (6-mer frequency, TF over GST control) | 3.41 fold enrichment (6-mer frequency, TF over GST control) | 2.72 fold enrichment (6-mer frequency, TF over GST control) | 2.27 fold enrichment (6-mer frequency, TF over GST control) | 2.85 fold enrichment (6-mer frequency, TF over GST control) | 3.25 fold enrichment (6-mer frequency, TF over GST control) | 3.33 fold enrichment (6-mer frequency, TF over GST control) | 2.56 fold enrichment (6-mer frequency, TF over GST control) | 2.86 fold enrichment (6-mer frequency, TF over GST control) | 3.2 fold enrichment (6-mer frequency, TF over GST control) | 2.97 fold enrichment (6-mer frequency, TF over GST control) | 2.91 fold enrichment (6-mer frequency, TF over GST control) | 3.88 fold enrichment (6-mer frequency, TF over GST control) | 3.42 fold enrichment (6-mer frequency, TF over GST control) | 3.88 fold enrichment (6-mer frequency, TF over GST control)
2 | CCTCAC | 1.27 fold enrichment (6-mer frequency, TF over GST control) | 1.25 fold enrichment (6-mer frequency, TF over GST control) | 1.11 fold enrichment (6-mer frequency, TF over GST control) | 1.31 fold enrichment (6-mer frequency, TF over GST control) | 1.16 fold enrichment (6-mer frequency, TF over GST control) | 1.24 fold enrichment (6-mer frequency, TF over GST control) | 1.2 fold enrichment (6-mer frequency, TF over GST control) | 1.27 fold enrichment (6-mer frequency, TF over GST control) | 1.09 fold enrichment (6-mer frequency, TF over GST control) | 1.19 fold enrichment (6-mer frequency, TF over GST control) | 1.19 fold enrichment (6-mer frequency, TF over GST control) | 1.24 fold enrichment (6-mer frequency, TF over GST control) | 1.15 fold enrichment (6-mer frequency, TF over GST control) | 1.22 fold enrichment (6-mer frequency, TF over GST control) | 1.12 fold enrichment (6-mer frequency, TF over GST control) | 1.07 fold enrichment (6-mer frequency, TF over GST control)
